Assay outcomes as filed in PubChem BioAssay.
Most compounds without a hit are left out; they make up all but 2.2% or so of the library.
CRFBP-R2 block – antagonists of CRF-BP/CRF-R2 complex, primary screen, cell-based, HEK293, calcium dye fluorescence, uHTS | CRF-induced calcium fluorescence | inhibition, % at 11.8 µM | 0.59% of 350,000 active | AID 588475, 2011;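 active = inhibition of the ligand-induced calcium signal above about 50% at the single tested concentration, limit read from the data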
CRFR2-BP ag – agonists of CRF-BP/CRF-R2 complex, primary screen, cell-based, HEK293, calcium dye fluorescence, uHTS; CRF-binding protein / CRF receptor 2 complex (human); calcium dye fluorescence (FLIPR); percent of saturating CRF peptide response; activation, % at 13.2 µM; 0.46% of 350,000 active;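 active = activation of at least 50%, plus an integration ratio under a set limit after plate pattern correction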;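 note: plate controls were neutral control wells without compound for no effect and CRF at EC100 for full effect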
Myeloid diff MLP – induction of myeloid progenitor differentiation, primary screen, cell-based, flow cytometry, MLPCN library | calls only at 10 µM | ER-HoxA9 myeloid progenitors, lysozyme-GFP differentiation | 1% of 360,000 active;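 active = normalized GFP-positive differentiation at or above the plate's own cutoff, the solvent-only control mean plus 3 SD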;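 note: cells exposed to compound for four days before flow analysis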
RTF Ca sens inh – cardiac RTF calcium sensitivity inhibitors, primary screen, biochemical, IANBD-TnC fluorescence, EC70 calcium; inhibition, % at 7.15 µM; Troponin I, cardiac muscle (Homo sapiens) + Troponin T, cardiac muscle (Homo sapiens) + …; IANBD-labeled cardiac RTF, Ca2+ fluorescence; AID 493244, 2011; 0.12% of 340,000 active;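 active = inhibition above the mean inhibition of all tested compounds plus 3 SD, cut at about 17% in these data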;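 note: assay run at fixed EC70 calcium of 1.6 mM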
cardiac RTF act – cardiac RTF calcium sensitivity activators, primary screen, biochemical, IANBD-TnC fluorescence, EC20 calcium; 0.24% of 340,000 active; Troponin I, cardiac muscle (Homo sapiens) + Troponin T, cardiac muscle (Homo sapiens) + …; IANBD-labeled TnC RTF fluorescence at EC20 calcium; 0% EC20 calcium, 100% full calcium; activation, % at 7.2 µM; AID 493008, 2010;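 active = activation above the mean over all tested compounds plus 3 SD, cut at about 30% in these data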;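 note: rise in fluorescence read as greater calcium sensitivity of cardiac thin filaments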
Starred values were filed as active, the others as inactive.

What do the screens show for `COc1ccccc1OCC(=O)NNC(=O)c1cnccn1`?
CRFBP-R2 block: 55.7*; CRFR2-BP ag: -3.2; Myeloid diff MLP: inactive; RTF Ca sens inh: -1.7; cardiac RTF act: -4.5

What do the screens show for `O=C1C(O)CC2c3ccccc3CC3(CCCC3)N12` (stereo not drawn)?
CRFBP-R2 block: -23.2; CRFR2-BP ag: -1.3; Myeloid diff MLP: active; RTF Ca sens inh: -9.8; cardiac RTF act: 4.0

How did Cc1noc(C)c1S(=O)(=O)N1CCC(C(=O)N2CCN(c3ccc(F)cc3)CC2)CC1 do in these assays?
CRFBP-R2 block: 60.4*; CRFR2-BP ag: -5.3

Results for Cc1cc(Br)c(OCc2ccc(C(=O)N/N=C/c3ccc[nH]3)cc2)c(Br)c1 ?
CRFBP-R2 block: 12.4; CRFR2-BP ag: -0.2; Myeloid diff MLP: inconclusive; RTF Ca sens inh: -5.3; cardiac RTF act: 0.2

What do the screens show for `Cc1ccc(N2C(=O)c3cccc4c([N+](=O)[O-])ccc(c34)C2=O)c2cccnc12`?
CRFBP-R2 block: 20.1; CRFR2-BP ag: 4.5; Myeloid diff MLP: inconclusive; RTF Ca sens inh: -3.2; cardiac RTF act: 0.3

What do the screens show for `CCc1nc2ccc(C(=O)N3CCN(C(=O)c4ccco4)CC3)cn2c1N(CC)CCOC`?
Myeloid diff MLP: inactive

Results for CC(C)(C)N1CC2([N+](=O)[O-])CN(C(C)(C)C)CC([N+](=O)[O-])(C1)C2 ?
CRFBP-R2 block: -122.5; CRFR2-BP ag: 166.7*; Myeloid diff MLP: inactive; RTF Ca sens inh: -8.1; cardiac RTF act: 0.8

Results for O=C(NCc1ccccc1Cl)c1ccc2nc[nH]c2c1 ?
CRFBP-R2 block: 23.4; CRFR2-BP ag: 0.8; Myeloid diff MLP: inactive; RTF Ca sens inh: -2.9; cardiac RTF act: 16.8

Results for O=C(NNC(=S)NC(=O)c1sc2ccccc2c1Cl)c1ccc(Cl)cc1 ?
CRFBP-R2 block: -221.9; CRFR2-BP ag: 209.7*; Myeloid diff MLP: inactive; RTF Ca sens inh: 5.1; cardiac RTF act: -3.2

Results for C(=Cc1c[nH]c2ccccc12)c1nccc2ccccc12 ?
CRFBP-R2 block: -5.0; CRFR2-BP ag: 18.3; Myeloid diff MLP: inactive; RTF Ca sens inh: -20.3; cardiac RTF act: 23.2

What do the screens show for `O=C(NNC(=O)c1ccccc1F)c1ccc(NS(=O)(=O)c2ccc(F)cc2)cc1`?
CRFBP-R2 block: -2.6; CRFR2-BP ag: -0.8; Myeloid diff MLP: inactive; RTF Ca sens inh: -2.6; cardiac RTF act: 6.0

What do the screens show for `CC(C)(C)c1ccc(OC(=O)N2CCOCC2)cc1`?
CRFBP-R2 block: -2.0; CRFR2-BP ag: -0.5; Myeloid diff MLP: active; RTF Ca sens inh: -4.7; cardiac RTF act: -2.6

Results for COc1ccc(NC(=O)COC(=O)CNC(=O)COc2ccccc2)cc1OC ?
CRFBP-R2 block: -9.8; CRFR2-BP ag: -1.4; Myeloid diff MLP: inactive; RTF Ca sens inh: 0.6; cardiac RTF act: 0.4

Results for O=[N+]([O-])c1ccc(N/N=C/c2cccc(O)c2O)c(S(=O)(=O)N2CCOCC2)c1 ?
CRFBP-R2 block: 8.5; CRFR2-BP ag: -0.8; Myeloid diff MLP: inactive; RTF Ca sens inh: -2.2; cardiac RTF act: -3.0

Results for COc1ccc(CNC(=O)[C@H](C)NC(=O)C2CCN(S(=O)(=O)c3ccc(F)cc3)CC2)cc1 ?
CRFBP-R2 block: 81.8*; CRFR2-BP ag: -1.2; Myeloid diff MLP: inactive; RTF Ca sens inh: 1.2; cardiac RTF act: -2.2

How did Nc1cccc(-c2c[nH]c3ncc(-c4cccnc4)cc23)c1 do in these assays?
CRFBP-R2 block: -14.6; CRFR2-BP ag: -0.3; Myeloid diff MLP: inactive; RTF Ca sens inh: 9.1; cardiac RTF act: 4.3

What do the screens show for `C/C(=N\NS(=O)(=O)c1ccc(C)c([N+](=O)[O-])c1)c1cc2ccccc2o1`?
CRFBP-R2 block: 33.8; CRFR2-BP ag: -0.4; Myeloid diff MLP: active; RTF Ca sens inh: -8.1; cardiac RTF act: 0.5

How did O=C(NC(=S)Nc1cc(Cl)ccc1O)c1cccc(Br)c1 do in these assays?
CRFBP-R2 block: 6.0; CRFR2-BP ag: 5.8; Myeloid diff MLP: active; RTF Ca sens inh: 0.1; cardiac RTF act: -4.2

Results for N#CCCn1c(-c2nonc2NC(=O)c2ccccc2Cl)nc2ccccc21 ?
CRFBP-R2 block: 15.9; CRFR2-BP ag: -1.6; Myeloid diff MLP: inactive; RTF Ca sens inh: 0.4; cardiac RTF act: 5.8

How did O=C(COC(=O)C1=Cc2ccccc2OC1)NCc1ccc(F)cc1 do in these assays?
CRFBP-R2 block: 12.5; CRFR2-BP ag: 1.3; Myeloid diff MLP: inactive; RTF Ca sens inh: -7.8; cardiac RTF act: 3.2

Results for CCc1ccc(-c2cc(C)no2)cc1S(=O)(=O)Nc1ccc(Cl)cn1 ?
CRFBP-R2 block: 57.1*; CRFR2-BP ag: 0.6; Myeloid diff MLP: inactive; RTF Ca sens inh: -2.2; cardiac RTF act: -7.3

Results for COc1cc(/C=C2/SC(=O)NC2=O)ccc1OC(=O)c1ccco1 ?
CRFBP-R2 block: 15.1; CRFR2-BP ag: -1.9; Myeloid diff MLP: inactive; RTF Ca sens inh: 0.9; cardiac RTF act: -6.3

Results for CCOC(=O)C(=CNc1cc(Cl)c(-c2ccco2)c(Cl)c1)C(=O)OCC ?
CRFBP-R2 block: -3.0; CRFR2-BP ag: 3.4; Myeloid diff MLP: inactive; RTF Ca sens inh: -8.7; cardiac RTF act: -0.1

What do the screens show for `CC1(C(=O)NS(=O)(=O)Cc2cccc(Cl)c2)CCN1C(=O)CCc1cccs1` (stereo not drawn)?
Myeloid diff MLP: inactive

What do the screens show for `C[C@H](CO)N1C[C@H](C)[C@@H](CN(C)S(=O)(=O)c2ccc3ccccc3c2)OCc2cnnn2CCCC1=O`?
CRFBP-R2 block: -10.6; CRFR2-BP ag: 0.6; Myeloid diff MLP: active

Results for CCCCN(C)C1=CC2=CC(=C(C#N)C#N)CCC2CC1 (stereo not drawn) ?
CRFBP-R2 block: inactive; CRFR2-BP ag: 493.7; Myeloid diff MLP: active; RTF Ca sens inh: inactive; cardiac RTF act: active

Results for O=C1CCc2cc(S(=O)(=O)N3CCC(C(=O)NC4CCCCCCC4)CC3)ccc2N1 ?
CRFBP-R2 block: 68.5*; CRFR2-BP ag: 0.1; Myeloid diff MLP: inactive; RTF Ca sens inh: -7.0; cardiac RTF act: 3.8
